Among the data in PubChem BioAssay are inhibition values, retold here.

Molecules are shown by their SMILES. Activity calls are given as the source filed them. The rule behind the calls is not given here. Where a SMILES comes first, the peptide text is derived from it. The star is where a group is joined. Boc = CC(C)(C)OC(=O)*

Broadly, the inhibition is the share of the control response that was lost under treatment.

Chain of Pantothenate synthetase (Mycobacterium tuberculosis (strain ATCC 25618 / H37Rv)) (P9WIL5 whole entry, looked up): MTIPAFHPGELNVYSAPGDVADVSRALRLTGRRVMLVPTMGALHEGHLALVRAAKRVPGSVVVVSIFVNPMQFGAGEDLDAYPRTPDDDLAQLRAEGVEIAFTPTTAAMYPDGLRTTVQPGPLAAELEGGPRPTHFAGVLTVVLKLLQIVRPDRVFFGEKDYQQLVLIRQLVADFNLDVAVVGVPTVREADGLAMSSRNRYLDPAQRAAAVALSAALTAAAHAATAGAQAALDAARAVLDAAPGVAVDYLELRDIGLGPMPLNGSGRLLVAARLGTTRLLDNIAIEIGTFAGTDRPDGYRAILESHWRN

The test addresses Pantothenate synthetase (Mycobacterium tuberculosis (strain ATCC 25618 / H37Rv)) (UniProt P9WIL5). The test is described as follows: Recombinant Mtb pantothenate synthetase (PanC) inhibitors, coupled enzyme, confirmatory (AID 375).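 Note: 0% = full reaction with vehicle and 100% = no enzyme background.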 The following applies: coupled enzyme assay; at 10 µM, hits give high values.
`CCCN(CCO)Cc1cccc(Br)c1`: the inhibition is 3% (inactive).

For `CN1CCCN(CC(O)COCc2cccs2)CC1` (stereo not given), the inhibition is 0% (inactive).

With `CCn1cc(C(=O)N=c2sc3ccccc3n2C)c(=O)c2ccc(C)nc21`, the inhibition is 0% (inactive).

Turning to `Cc1cc(C)n(-c2ccc(C(=O)Nc3ccc4c(c3)OCCO4)cc2)n1`, the inhibition is 2% (inactive).

For the molecule `N#Cc1c(N)c(C(=O)c2ccccc2)n2c1CCCC2`, the inhibition was 6% (inactive).

Take `CCN1CCN(c2nc(-c3cccnc3)nc3ccccc23)CC1`: the inhibition was 0% (inactive).

Regarding `CCN1CCN(C(=O)N[C@@H](C(=O)N[C@@H]2C(=O)N3[C@@H]2SC(C)(C)[C@@H]3C(=O)O)c2ccccc2)C(=O)C1=O`, the inhibition is 2% (inactive).

Consider `CCCCc1cc2c(c(NC(C)=O)n1)c(=O)oc1ccccc12`, for which the inhibition is 0% (inactive).

For the molecule `O=C1CC(c2cccnc2)c2cc3c(cc2N1)OCO3` (stereo not given), the inhibition is 0% (inactive).

Consider `CCN(CC)CCNC(=O)C1CCN(S(=O)(=O)N2CCCCC2)CC1`, for which the inhibition is 0% (inactive).

Take `Cc1cc(C)n2nc(SCC(=O)N(C)Cc3ccccc3)nc2n1`: the inhibition was 3% (inactive).

On to `O=c1[nH]c(CN2CCN(Cc3ccccc3)CC2)nc2sc3c(c12)CCC3`, for which the inhibition was 0% (inactive).

Consider `CC(COc1ccccc1)NC(C)C(O)c1ccc(O)cc1` (stereo not given), for which the inhibition is 0% (inactive).

For `COc1ccc(-n2ncc3c(=O)n(CC(=O)OCc4ccccc4)cnc32)cc1`, the inhibition was 0% (inactive).

In the case of `Cn1c(=O)oc2cc(S(=O)(=O)N3CCN(c4ccccn4)CC3)ccc21`, the inhibition was 0% (inactive).

Consider `Cc1ccc(O)c(-c2cc(C(=O)Nc3ccc(S(=O)(=O)N4CC(C)OC(C)C4)cc3)[nH]n2)c1` (stereo not given), for which the inhibition was 5% (inactive).

With `COc1ccc(NC(=O)CCc2ccccc2)cc1NC(=O)c1ccco1`, the inhibition is 9% (inactive).

Regarding `COC(=O)c1cc(Br)c(=O)n(CCC2=CCCCC2)c1`, the inhibition was 0% (inactive).

For the molecule `CCOC(=O)Cc1csc(/C(=N/O)C(N)=O)n1`, the inhibition was 3% (inactive).

With `C=CCn1c(SCC(=O)Nc2ccccc2OC)nnc1-c1ccccn1`, the inhibition is 3% (inactive).

With `CC1(C)CC(CCNC(=O)c2ccco2)CC(C)(C)N1`, the inhibition is 0% (inactive).

Take `CCN1CCN(C(CNC(=O)c2ccc3c(c2)OCO3)c2cccnc2)CC1` (stereo not given): the inhibition is 0% (inactive).

Regarding `Cc1cc(C)n2nc3nc(N4CCCCC4)nc(-c4ccco4)c3c2n1`, the inhibition was 25% (inactive).

Take `COc1ccc(C(=O)Nc2cccc(C)c2)cc1S(=O)(=O)N1CCOCC1`: the inhibition was 1% (inactive).

Take `COc1ccccc1-c1cc(C(=O)Nc2cc(C)nn2-c2ccccc2)no1`: the inhibition was 6% (inactive).

Turning to `Cc1cccc(-n2nc3c(c2NC(=O)CCC2CCCCC2)CS(=O)C3)c1C` (stereo not given), the inhibition is 3% (inactive).

Consider `N#CCCN(Cc1cccnc1)C(=O)Nc1ccc(Cl)c(Cl)c1`, for which the inhibition is 1% (inactive).

For the molecule `CCC(C)(C)n1nnnc1C(c1ccc(OC)c(OC)c1)N1CCN(c2ccccc2)CC1` (stereo not given), the inhibition is 0% (inactive).

Regarding `Cc1cc(NC(c2cccnc2)c2c(C)[nH]c3ccccc23)no1` (stereo not given), the inhibition was 0% (inactive).

As to `CSc1nc(C)c(C(=O)Nc2ccccc2)c(C)c1C#N`, the inhibition was 0% (inactive).

In the case of `Cc1nnc(SCC2=C(C(=O)O)N3C(=O)[C@@H](NC(=O)Cn4cnnn4)[C@H]3SC2)s1`, the inhibition is 0% (inactive).

With `CCC(C)C(NC(=O)OC(C)(C)C)C(=O)NC(CC(C)C)C(N)=O` (stereo not drawn) (Boc-Ile-Leu-NH2; configuration not given here), the inhibition is 0% (inactive).

As for `CC(Sc1nc(-c2ccccc2)cc(C(F)(F)F)n1)C(=O)N1CCC(C(N)=O)CC1` (stereo not given), the inhibition was 0% (inactive).

Consider `C/C=C(\CS(=O)(=O)c1ccccc1)S(=O)(=O)c1ccccc1`, for which the inhibition was 0% (inactive).

In the case of `CCc1ccccc1NC(=O)c1cnc2n(c1=O)CCS2`, the inhibition was 2% (inactive).

Take `COc1ccc(OC)c(S(=O)(=O)NCCC2=CCCCC2)c1`: the inhibition is 6% (inactive).

Turning to `COc1cccc(N2CCN(Cc3cccnc3)CC2)c1`, the inhibition is 3% (inactive).

For `COc1ccc(N2CCC(CNS(=O)(=O)c3cccc(C(F)(F)F)c3)C2)cc1` (stereo not given), the inhibition was 5% (inactive).

On to `Nc1nc2sc3c(c2c(=O)s1)CCCC3`, for which the inhibition is 0% (inactive).

Take `COc1cccc(-c2cc(C(=O)N3CCCCCC3)no2)c1`: the inhibition was 1% (inactive).
